Measured values reported in the supplement of paper PMC6522484.
± gives the standard deviation of the averaged measurements.

Assays:
DLD1 [1] = test: cell viability (CellTiter-Glo) relative to plate median (fraction of plate median); higher = more viable cells; details: 10 µM, treatment time 24 h
Summary of the method: (§1)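 In 384-well plates, colorectal cancer lines with stable lentiviral 7TFP or TCF4/Wnt firefly luciferase reporters were seeded and, 24 h later, given kinase inhibitor library compounds at a final 10 µM for 24 h. A Tecan F500 reader measured firefly luciferase on one plate and CellTiterGlo on a parallel plate. Reported figures are two-replicate means of well signals normalised to the plate median, computed additively in webcellHTS2 without log transformation.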

HCT116 [2] = test: as above; details: 10 µM; treatment time 24 h; reporter: TCF4/Wnt
Summary of the method: as §1

SW480 [3] = test: as above; details: 10 µM; treatment time 24 h; reporter: 7TFP
Summary of the method: as §1

DLD1 [4] = test: TCF/Wnt firefly luciferase reporter signal relative to plate median (fraction of plate median); higher = higher Wnt reporter signal; details: 10 µM, treatment time 24 h
Summary of the method: as §1

HCT116 [5] = test: as above; details: 10 µM; treatment time 24 h; reporter: TCF4/Wnt
Summary of the method: as §1

SW480 [6] = test: as above; details: 10 µM; treatment time 24 h; reporter: 7TFP
Summary of the method: as §1

Row | SMILES | cell viability (DLD1 [1]; reporter: 7TFP) | cell viability (DLD1 [1]; reporter: TCF4/Wnt) | cell viability (HCT116 [2]) | cell viability (SW480 [3]) | TCF/Wnt firefly luciferase reporter signal (DLD1 [4]; reporter: 7TFP) | TCF/Wnt firefly luciferase reporter signal (DLD1 [4]; reporter: TCF4/Wnt) | TCF/Wnt firefly luciferase reporter signal (HCT116 [5]) | TCF/Wnt firefly luciferase reporter signal (SW480 [6])
1 | FC(F)c1nc2ccccc2n1-c1nc(N2CCOCC2)nc(N2CCOCC2)n1 | 0.82 ± 0.08 | 0.835 ± 0.016 | 0.829 ± 0.042 | 1.065 ± 0.0071 | 0.673 ± 0.019 | 0.891 ± 0.11 | 1.01 ± 0.061 | 1.03 ± 0.17
2 | O=c1cc(N2CCOCC2)oc2c(-c3cccc4c3sc3ccccc34)cccc12 | 1.01 ± 0.083 | 0.964 ± 0.052 | 1 ± 0.094 | 1.04 ± 0.014 | 1.19 ± 0.064 | 1.16 ± 0.17 | 1.73 ± 0.64 | 1.1 ± 0.042
3 | CN1CCN(C2CCN(C(=O)Nc3cc(Oc4ccc(NC(=O)C5(C(=O)Nc6ccc(F)cc6)CC5)c(F)c4)ccn3)CC2)CC1 [Golvatinib (E7050)] | 0.964 ± 0.18 | 0.904 ± 0.011 | 1.07 ± 0.064 | 1.16 ± 0.064 | 0.719 ± 0.03 | 0.728 ± 0.028 | 0.915 ± 0.12 | 1.06 ± 0.12
4 | Cn1c(=O)c(F)c(Nc2ccc(I)cc2F)c2c(=O)n(C[C@@H](O)CO)cnc21 | 1.24 ± 0.05 | 1.2 | 0.9705 ± 0.0035 | 1.18 ± 0.035 | 1.66 ± 0.057 | 1.61 ± 0.62 | 1.31 ± 0.42 | 2.19 ± 0.11
5 | COc1ccc(-c2cc3c(C)nc(N)nc3n([C@H]3CC[C@H](OCCO)CC3)c2=O)cn1 | 0.889 ± 0.028 | 0.944 ± 0.028 | 0.68 ± 0.15 | 1.1 ± 0.099 | 0.348 ± 0.096 | 0.533 ± 0.056 | 0.591 ± 0.039 | 0.725 ± 0.043
6 | Cn1cc(-c2ccc3nnc(Sc4ccc5ncccc5c4)n3n2)cn1 | 0.983 ± 0.016 | 0.9215 ± 0.0078 | 1.07 ± 0.05 | 0.862 ± 0.014 | 1.12 ± 0.16 | 1.19 ± 0.042 | 1.41 ± 0.17 | 1.02 ± 0.052
7 | NC(=O)Nc1sc(-c2ccc(F)cc2)cc1C(N)=O | 0.951 ± 0.033 | 0.93 ± 0.075 | 1.1 ± 0.085 | 1.1 ± 0.014 | 0.669 ± 0.03 | 1.16 ± 0.18 | 1.39 ± 0.2 | 1.38 ± 0.057
8 | Cc1cc(Nc2cc(CN3CCOCC3)c3nc(C)c(Cc4ccc(Cl)cc4F)n3n2)n[nH]1 | 0.907 ± 0.096 | 1.05 ± 0.064 | 0.975 ± 0.12 | 0.781 ± 0.14 | 1.27 ± 0.028 | 1.17 ± 0.43 | 0.826 ± 0.61 | 0.861 ± 0.05
9 | CO[C@H]1C[C@@H]2CC[C@@H](C)[C@@](O)(O2)C(=O)C(=O)N2CCCC[C@H]2C(=O)O[C@H]([C@H](C)C[C@@H]2CC[C@@H](OCCO)[C@H](OC)C2)CC(=O)[C@H](C)/C=C(\C)[C@@H](O)[C@@H](OC)C(=O)[C@H](C)C[C@H](C)/C=C/C=C/C=C/1C [Everolimus (RAD001)] | 1.04 ± 0.11 | 1.02 ± 0.028 | 0.974 ± 0.094 | 1.26 ± 0.028 | 0.893 ± 0.091 | 1.05 ± 0.14 | 0.951 ± 0.15 | 1.42 ± 0.057
10 | COc1cccc(-c2cc(=O)c3ccccc3o2)c1N | 1.24 ± 0.085 | 1.025 ± 0.0071 | 1.19 ± 0.071 | 1 ± 0.023 | 1.71 ± 0.2 | 1.62 ± 0.53 | 1.25 ± 1 | 1.27 ± 0.65
